In PubChem BioAssay (NCI):
Several values for one entry are separate records, joined by “and”; a condition that tells them apart may be missing. Equal values may be shown once. About 79,000 compounds went through this panel and 15% of them were active in at least one assay; those are over-represented in the sample as a whole. The source holds several records for some structures; these can differ, active in one and inactive in another. Activity calls are given as the source filed them. Rule as the data show it: active = growth inhibition above about 70%; inactive = the rest.

Tests used:
[1] = NCI Yeast Anticancer Drug Screen. Data for the rad50 strain (AID 155);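 also: 0% = growth of vehicle-only cultures of the same strain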; conditions: S. cerevisiae rad50 strain growth inhibition, stronger effect = higher value
Procedure, shortened: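 Compounds were tested on a yeast strain with an engineered DNA damage repair alteration; the reported value is growth inhibition normalised to vehicle treatment.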

[2] = NCI Yeast Anticancer Drug Screen. Data for the mec2-1 strain (AID 157); conditions: S. cerevisiae mec2-1 strain, stronger effect = higher value
Procedure, shortened: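 Test agents were screened against the mec2-1 yeast strain, with defined DNA repair or cell cycle alteration. Growth was scored as inhibition against vehicle-only controls.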

[3] = NCI Yeast Anticancer Drug Screen. Data for the sgs1 mgt1 strain (AID 161);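 also: 0% = growth of cultures given vehicle only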; conditions: S. cerevisiae sgs1 mgt1 strain, stronger effect = higher value
Procedure, shortened: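 Read-out: growth inhibition vs vehicle controls. Cells: mutant yeast strain deficient in DNA damage repair.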

[4] = NCI Yeast Anticancer Drug Screen. Data for the cln2 rad14 strain (AID 165);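 also: 0% = growth equal to vehicle treated cultures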; conditions: S. cerevisiae cln2 rad14 strain, stronger effect = higher value
Procedure, shortened: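 Growth of compound-exposed yeast (cln2 rad14 genotype) measured and expressed as inhibition relative to vehicle.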

[5] = NCI Yeast Anticancer Drug Screen. Data for the bub3 strain (AID 167); conditions: S. cerevisiae bub3 mutant strain, stronger effect = higher value
Procedure, shortened: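 Growth of a checkpoint-deficient yeast mutant is measured after compound exposure. Values represent inhibition relative to vehicle.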

[6] = NCI Yeast Anticancer Drug Screen. Data for the mlh1 rad18 strain (AID 175); conditions: S. cerevisiae mlh1 rad18 strain growth inhibition, stronger effect = higher value
Procedure, shortened: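 In this whole-cell yeast screen, a strain with altered DNA damage repair is challenged with compound, and its growth is measured against matched vehicle-treated controls.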

[7] = at 5.0 µM (retest, dose inferred, filed as 0.5)
[8] = at 50.0 µM (retest, dose inferred, filed as 5.0)

Compound	growth inhibition [1, 7]	growth inhibition [1, 8]	growth inhibition ([1]; at 50.0 µM)	growth inhibition [2, 7]	growth inhibition [2, 8]	growth inhibition ([2]; at 50.0 µM)	growth inhibition [3, 7]	growth inhibition [3, 8]	growth inhibition ([3]; at 50.0 µM)	growth inhibition [4, 7]	growth inhibition [4, 8]	growth inhibition ([4]; at 50.0 µM)	growth inhibition [5, 7]	growth inhibition [5, 8]	growth inhibition ([5]; at 50.0 µM)	growth inhibition [6, 7]	growth inhibition [6, 8]	growth inhibition ([6]; at 50.0 µM)
CC(C)[O-].CC(C)[O-].[O-]c1cccc2cccnc12.[O-]c1cccc2cccnc12.[Ti+4]	6% (inactive)	6% (inactive)	55.5% (inactive)	11% (inactive)	11% (inactive)	70.8% (active)	4% (inactive)	4% (inactive)	37.6% (inactive)	6% (inactive)	6% (inactive)	51.8% (inactive)	-3% (inactive)	-3% (inactive)	64.8% (inactive)	-24% (inactive)	-24% (inactive)	58.9% (inactive)
CN[C@H]1C[C@@H]2O[C@@](C)([C@H]1OC)n1c3ccccc3c3c4c(c5c6ccccc6n2c5c31)C(=O)NC4	99% (active)	99% (active)	92.3% (active)	99% (active)	99% (active)	92.9% (active)	97% (active)	99% (active)	90.6% (active)	96% (active)	99% (active)	91.5% (active)	98% (active)	98% (active)	91.8% (active)	98% (active)	99% (active)	91.8% (active)
COc1ccc(CNCCc2ccc(O)c(OC)c2)cc1O	1% (inactive)	0% (inactive)	31.4% (inactive)	1% (inactive)	3% (inactive)	-2.8% (inactive)	4% (inactive)	7% (inactive)	-0.55% (inactive)	-5% (inactive)	5% (inactive)	-6.35% (inactive)	-3% (inactive)	-3% (inactive)	8.7% (inactive)	-1% (inactive)	8% (inactive)	-4.45% (inactive)
NC(Cc1c[nH]c2ccccc12)P(=O)(O)O (configuration not stated)	-1% (inactive)	37% (inactive)	38.1% (inactive)	0% (inactive)	87% (active)	13.4% (inactive)	3% (inactive)	29% (inactive)	-7.75% (inactive)	1% (inactive)	96% (active)	22.9% (inactive)	-9% (inactive)	98% (active)	-0.8% (inactive)	-9% (inactive)	47% (inactive)	26% (inactive)
ClC1=C(Cl)C2(Cl)C3CC4OC4C=CC3C1(Cl)C2(Cl)Cl (configuration not stated)	7% (inactive) and 4% (inactive)	93% (active) and 96% (active)	96.3% (active) and 39.2% (inactive)	12% (inactive) and 5% (inactive)	97% (active) and 98% (active)	97.3% (active) and 39% (inactive)	10% (inactive) and 3% (inactive)	96% (active) and 98% (active)	96.8% (active) and 73.6% (active)	0% (inactive)	96% (active)	95.3% (active) and 47.4% (inactive)	2% (inactive) and 5% (inactive)	96% (active) and 97% (active)	97.1% (active) and 26.6% (inactive)	8% (inactive) and 2% (inactive)	96% (active)	95.3% (active) and 60.9% (inactive)
Cc1cccc2cc3ccccc3c[n+]12	5% (inactive)	63% (inactive)	89.9% (active)	6% (inactive)	49% (inactive)	84% (active)	-12% (inactive)	79% (active)	97.3% (active)	2% (inactive)	73% (active)	62.2% (inactive)	-1% (inactive)	57% (inactive)	54.2% (inactive)	14% (inactive)	89% (active)	91% (active)
COc1ccc2c3c(c4cc(OC)c(OC)cc4c2c1)C[C@H]1CCCCN1C3	99% (active)	99% (active)	92.6% (active)	99% (active)	100% (active)	94.2% (active)	99% (active)	99% (active)	93.8% (active)	99% (active)	99% (active)	92.5% (active)	99% (active)	99% (active)	93.2% (active)	99% (active)	99% (active)	93% (active)
CN1c2cccc[c]2[Sn]([CH3])([CH3])[c]2ccccc21	98% (active)	99% (active)	99.4% (active)	99% (active)	99% (active)	99.2% (active)	97% (active)	99% (active)	99.5% (active)	77% (active)	100% (active)	94% (active)	7% (inactive)	99% (active)	99.2% (active)	98% (active)	99% (active)	99.3% (active)
Cc1cc(N(C)C)c2ccccc2[n+]1CCCCCCCCCC[n+]1c(C)cc(N(C)C)c2ccccc21	92% (active)	98% (active)	89.1% (active)	98% (active)	99% (active)	91.8% (active)	95% (active)	99% (active)	88.8% (active)	87% (active)	96% (active)	91% (active)	94% (active)	98% (active)	89.5% (active)	97% (active)	99% (active)	91.8% (active)
C[C@]12Cc3conc3C(O)=C1CC[C@@H]1C2CC[C@@]2(C)C1CC[C@@H]2O (some centres not stated)	2% (inactive)	5% (inactive)	81.3% (active)	0% (inactive)	0% (inactive)	63.5% (inactive)	1% (inactive)	35% (inactive)	57.1% (inactive)	1% (inactive)	24% (inactive)	55.2% (inactive)	-49% (inactive)	3% (inactive)	71.2% (active)	-1% (inactive)	15% (inactive)	78.2% (active)
C[CH2][Sn]([Cl])([CH2]C)[O][Sn]([Cl])([CH2]C)[CH2]C	6% (inactive)	90% (active)	85.2% (active)	4% (inactive)	89% (active)	96.2% (active)	6% (inactive)	94% (active)	72.2% (active)	-3% (inactive)	86% (active)	95% (active)	6% (inactive)	88% (active)	96.7% (active)	8% (inactive)	83% (active)	84.9% (active)
ClCCN(CCCl)c1ccc(CN2CCCN(Cc3ccc(N(CCCl)CCCl)cc3Cl)C2c2ccncc2)c(Cl)c1	2% (inactive)	91% (active)	93.5% (active)	4% (inactive)	96% (active)	96.8% (active)	-4% (inactive)	96% (active)	93.9% (active)	-5% (inactive)	94% (active)	43.9% (inactive)	0% (inactive)	93% (active)	1.9% (inactive)	9% (inactive)	95% (active)	97.1% (active)
CC[CH2][Sn]([Br])([Br])[CH2]CC	29% (inactive)	91% (active)	83.2% (active)	21% (inactive)	95% (active)	87.2% (active)	35% (inactive)	95% (active)	87.1% (active)	26% (inactive)	87% (active)	85.2% (active)	31% (inactive)	96% (active)	83.2% (active)	33% (inactive)	93% (active)	87.1% (active)
c1ccc2c(c1)[nH]c1c2cc[n+]2cc3c(cc12)CCCC3	30% (inactive) and 19% (inactive)	79% (active) and 97% (active)	89.2% (active) and 91.5% (active)	51% (inactive) and 19% (inactive)	85% (active) and 97% (active)	89.6% (active) and 91.6% (active)	45% (inactive) and 26% (inactive)	97% (active) and 98% (active)	91.9% (active)	55% (inactive) and 26% (inactive)	97% (active) and 89% (active)	83.2% (active)	68% (inactive) and 33% (inactive)	96% (active) and 98% (active)	91.3% (active)	29% (inactive) and 27% (inactive)	89% (active) and 98% (active)	88.7% (active) and 86.2% (active)
